Screening data deposited in PubChem by several laboratories.
AMPAR-TARP mod: modulators of GluA2-stargazin AMPA receptor complexes, primary screen, cell-based, membrane potential dye; Voltage-dependent calcium channel gamma-2 subunit (Mus musculus) + Glutamate receptor 2 …; HEK293 GluA2+stargazin, membrane potential dye (FDSS), glutamate EC50; hits were called plate by plate, in both directions; calls only at 30 µM; 3.5% of 40,000 active; AID 1259245, 2017;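 active = any of four per-well response measures lying three or more SD from its plate-wide compound average, in either direction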
GIRK2 act: activators of NPY4-receptor-primed GIRK2 channels, summary, cell-based, HEK293, thallium flux; HEK293 GIRK2/NPY4 cells, thallium flux fluorescence; G protein-activated inward rectifier potassium channel 2 (Homo sapiens), P48051; activation (% efficacy), % for hits at 37.5 µM; 34,000 tested, under 10 active;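 active = primary screen hit, no activity in plain HEK293 cells, and in GIRK2-only cells above 5% efficacy rising with concentration; inactive = the rest, including fluorescent compounds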;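 also: efficacy is normalized control-subtracted fluorescence 15 s after thallium addition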
Target sequence (P48051 whole entry, looked up): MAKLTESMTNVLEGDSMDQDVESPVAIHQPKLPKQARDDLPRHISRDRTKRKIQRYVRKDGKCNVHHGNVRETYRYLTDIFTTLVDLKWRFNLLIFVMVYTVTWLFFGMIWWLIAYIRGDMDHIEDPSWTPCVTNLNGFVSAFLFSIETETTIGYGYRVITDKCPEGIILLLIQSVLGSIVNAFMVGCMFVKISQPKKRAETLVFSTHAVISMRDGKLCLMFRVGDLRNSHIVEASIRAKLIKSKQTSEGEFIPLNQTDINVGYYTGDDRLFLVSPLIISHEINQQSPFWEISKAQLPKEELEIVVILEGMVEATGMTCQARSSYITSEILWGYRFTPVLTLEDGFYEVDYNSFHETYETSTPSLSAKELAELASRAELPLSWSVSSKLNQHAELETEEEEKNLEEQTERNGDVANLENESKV
Numbers without * were called inactive; i = inactive; / = no result shown; + = active, no number. The full list was thinned out, with hits kept by preference.

SMILES | AMPAR-TARP mod | GIRK2 act
C=CCN1CC(c2nc3ccccc3n2Cc2ccc(Cl)cc2)CC1=O (stereo not given) | + | /
CSc1ncccc1C(=O)N1CCC(CNC(=O)C2(c3ccc(Cl)cc3)CCCC2)CC1 | + | i
Cc1noc(C)c1S(=O)(=O)NC1(c2nc(-c3cnccn3)no2)CCCCC1 | i | i
CCn1c(=O)c2c(nc3n(CCCOC)c(C)c(C)n23)n(C)c1=O | i | i
COc1ccc2nc(N(CCN3CCOCC3)C(=O)c3ccc([N+](=O)[O-])cc3)sc2c1 | i | /
COc1ccc(-c2ccc(C#N)c(SCc3ccc(C#N)cc3)n2)cc1 | i | i
O=C(CCS(=O)(=O)c1ccc(Cl)cc1)Nc1nnc(-c2ccccn2)o1 | + | i
Cc1ccc(N2CCN(C(=O)CC(C)(C)CC3=NS(=O)(=O)c4ccccc4N3)CC2)c(C)c1 | / | i
O=C(C1=COCCO1)N(CCN1CCOCC1)c1nc2ccccc2s1 | i | /
NC(=O)CSc1nc(-c2ccccc2)c(NC(=O)c2ccccc2)s1 | i | i
N#Cc1nc(-c2ccc(S(=O)(=O)N3CCCCCC3)cc2)oc1NCCN1CCOCC1 | i | i
COc1ccc(C(=O)Nc2nnc(-c3ccccc3OC)o2)cc1 | i | /
Cc1nc(NCCNC(=O)Nc2cccc(C)c2C)cc(N2CCOCC2)n1 | / | i
COc1ccc(Nc2nc(N3CCNCC3)nc3ccccc23)c(OC)c1 | + | /
CCCN(CCC)S(=O)(=O)c1cc(C(C)C)c(C)cc1OC | i | /
CCC1CCCCN1C(=O)COc1cccc2c1CCN(Cc1ccccc1)C2=O (stereo not given) | i | /
CCOc1ccccc1C(=O)N1CCN(c2ncnc3c2nnn3-c2ccc(F)cc2)CC1 | i | i
COc1ccc(-c2nnc(NC(=O)Cc3ccc(C)cc3)o2)c(OC)c1 | i | i
CCSc1ccc(CC(=O)N2CCN(c3ccccc3)CC2)cc1 | i | /
CC(C)N(CC#CCNS(=O)(=O)c1ccc(OC(F)(F)F)cc1)C(C)C | + | /
O=S(=O)(NCCC(O)c1cccs1)c1ccccc1Cl (stereo not given) | i | i
CCCC(=O)NCCOc1ccc2nnc(-c3cccc(OC)c3)n2n1 | i | i
C=CCN1C(=O)SC(CC(=O)Nc2ccc(NC(C)=O)cc2)C1=O (stereo not given) | i | i
CC(C)(C)c1ccc(S(=O)(=O)Nc2ccc3c(c2)N(C(=O)C2CC2)CC3)cc1 | + | i
CCOc1ccccc1NC(=O)c1sc(=S)n(-c2cc(OC)ccc2OC)c1N | i | i
SMILES | AMPAR-TARP mod | GIRK2 act
O=C(Nc1ccc2sccc2c1)c1ccno1 | + | i
COc1ccc(CCNC(=O)C(=O)Nc2ccc(NC(C)=O)cc2)cc1 | + | i
COc1ccccc1-c1nnc(NC(=O)c2ccco2)o1 | i | /
Cc1cccc(C)c1NC(=O)CCc1csc(NC(=O)c2ccco2)n1 | i | i
Cn1c(=O)c2cc(C(=O)NCC3CCCO3)sc2n(C)c1=O (stereo not given) | i | i
Cc1cc(-c2nnc(NC(=O)c3ccc(Cl)cc3)o2)nn1C | + | i
O=C(NCC(O)(c1cccs1)C1CC1)c1ccco1 (stereo not given) | i | i
CCCS(=O)(=O)Nc1ccc(-n2nnn(CCOC)c2=O)cc1 | i | i
Cc1cc(=O)[nH]c(SCC(=O)N2CCN(C(c3ccccc3)c3ccccc3)CC2)n1 | i | /
CS(=O)(=O)c1ccc(CC(=O)Nc2cccc(Br)c2)cc1 | i | /
Cc1cc(O)c(C(Cc2ccccc2)c2c(O)cc(C)[nH]c2=O)c(=O)[nH]1 | i | i
COc1cccc(C(=O)Nc2ccc(-n3nnn(CC(N)=O)c3=O)cc2)c1OC | i | i
COc1ccc(C)c2sc(N(CCN3CCOCC3)C(=O)c3ccccc3)nc12 | i | /
Cc1cccc(N(C)S(=O)(=O)c2cc(N(C)S(=O)(=O)c3ccccc3)c(C)cc2C)c1 | i | /
COc1ccc(CCS(=O)(=O)NCC2(O)CCOCC2)cc1 | / | i
O=C(Cc1cccs1)NCCCN1CCOC(c2ccccc2)C1 (stereo not given) | i | i
CC(C)(C)CC(=O)Nc1ccc(-n2nnn(CC(N)=O)c2=O)cc1 | i | i
COc1ccccc1CNC(=O)CCc1csc(NC(=O)c2ccc(Cl)cc2)n1 | + | i
O=C(Nc1nnc(Cc2cccs2)o1)c1cc2ccccc2oc1=O | + | i
COc1ccc(CNC(=O)C(=O)NCCC2CCCCN2S(=O)(=O)c2ccccc2)cc1 (stereo not given) | i | /
CC(=O)c1ccc(N2CCN(S(=O)(=O)CCN3C(=O)CCCC3=O)CC2)cc1 | i | i
COc1ccc(Cl)cc1NC(=O)Cn1ncn2nc3c(c2c1=O)CCCC3 | + | i
COc1ccc(OC)c(-c2ccc(=O)n(Cc3ccc([N+](=O)[O-])cc3)n2)c1 | + | i
Cn1c(=O)c2c(SCC(N)=O)ccnc2n(C)c1=O | + | /
O=C(NCCOc1ccc2nnc(-c3cccc(F)c3)n2n1)c1cc(-c2ccccc2)n[nH]1 | + | i
SMILES | AMPAR-TARP mod | GIRK2 act
CC(C)CNC(=O)c1cc2c(=O)n(C)c(=O)n(C)c2s1 | i | i
N#C/C(=C\c1ccccc1)c1nc2ccccc2s1 | i | /
O=C(c1ccc([N+](=O)[O-])o1)N(CCN1CCOCC1)c1nc2c(F)cccc2s1 | + | i
Cc1ccc(NC(=O)Cn2nc(-c3ccc(Cl)cc3)ccc2=O)cc1 | i | i
COCc1nc2ccccc2n1CC(O)COc1ccc(C(C)C)cc1 (stereo not given) | + | i
CC(C(=O)Nc1ccc(Cl)c(Cl)c1)N1C(=O)C2CC=C(Cl)CC2C1=O (stereo not given) | + | /
CCN(CC)c1cc(C)nc(Nc2ccc(NC(=O)C(C)(C)C)cc2)n1 | + | i
COc1cccc2sc(NC(=O)c3cc(C)nn3C)nc12 | + | i
O=C(c1ccc2ncsc2c1)N(CCN1CCOCC1)c1nc2ccc(F)cc2s1 | i | /
CC(C)(C)n1ncc2c(=O)n(NC(=O)c3cc([N+](=O)[O-])ccc3Cl)cnc21 | i | i
O=C(NCc1cccs1)NCC(c1ccco1)N1CCOCC1 (stereo not given) | i | i
CCn1nc(C)cc1C(=O)N(CCN1CCOCC1)c1nc2c(OC)ccc(C)c2s1 | i | i
C=CCN1CC(c2nc3ccccc3n2Cc2cc(C)ccc2C)CC1=O (stereo not given) | + | /
O=S(=O)(c1cccs1)N1CCC(Cn2c(C(F)(F)F)nc3ccccc32)CC1 | + | i
COc1ccc(CCNC(=O)CC2CCCCN2S(=O)(=O)c2ccc(F)cc2)cc1 (stereo not given) | + | /
Cc1cc(C)c2c(=O)[nH]c(SCC(N)=O)nc2n1 | + | /
COc1cccc(CCNC(=O)CC2CCCCN2S(=O)(=O)c2ccc(Cl)cc2)c1 (stereo not given) | + | /
